Hits are enriched below; roughly 3.6% of the tested compounds scored in any of these assays.
MazF activator: MazEF (E. coli) toxin RNase activation; 350,000 compounds, 0.32% hits; activation, % at 20 µM; FAM/BHQ RNA-DNA oligo cleavage fluorescence, 5 h; P0AE70; in the data active = activation above about 50%
Bead autofluor: counter-screen for toxin protease inhibitors: compound fluorescence. compound autofluorescence counterscreen, microsphere flow cytometry; hits give high values. fluorescence intensity (no concentration beside the values). 360,000 compounds, 3.1% hits. AID 624483; in the data active = fluorescence intensity above about 16000; inconclusive = no clear call, values can overlap the other calls
BoNT A protease: BoNT A light chain protease inhibition. multiplex microsphere protease substrate cleavage, flow cytometry. inhibition, % at 10 µM. 360,000 compounds, 0.17% hits. AID 588499; note: plate controls were buffer without enzyme for full effect and enzyme alone for no effect
BoNT-F LC inh: BoNT F light chain protease inhibition | Multiplex microsphere protease cleavage assay, flow cytometry | inhibition, % at 10 µM | 360,000 compounds, 0.22% hits | AID 588497; in the data active = inhibition above about 35%, passing the limit was not always enough; inconclusive = no clear call, values can overlap the other calls; note: plate controls were buffer without enzyme for full effect and enzyme alone for no effect
Anthrax LF prot: blocks Bacillus anthracis lethal factor protease; P15917; multiplex microsphere protease cleavage assay, LF; inhibition, % at 10 µM; 360,000 compounds, 0.12% hits; note: plate controls were buffer without enzyme for full effect and enzyme alone for no effect
Starred values were filed as active, the others as inactive; u = inconclusive; x = not tested or not shown. Cut-off read from the data, not from the text of the source, unless noted: active = inhibition above about 30%; inconclusive = no clear call, values can overlap the other calls; inactive = below that.

SMILES	MazF activator	Bead autofluor	BoNT A protease	BoNT-F LC inh	Anthrax LF prot
Cc1ccc(C(=O)NC(Cc2c[nH]c3ccccc23)C(=O)O)cc1 (stereo not given)	-1.8	20051*	u	0.5	-1.8
O=C1NC(=O)C2(C=C(c3ccccc3)C(O)(c3ccccc3)C2)N1 (stereo not given)	-3.3	3864	0.8	-4.4	-4.0
C=CC1=CCN(S(=O)C(C)(C)C)[C@H]1CCO (stereo not given in full)	-2.4	3787	0.1	0.5	-10.1
C/C(=C1/SC(N2CC(C)OC(C)C2)=NC1=O)c1ccccc1 (stereo not given)	1.9	19965*	-1.0	-1.1	-3.7
CCN(CC)c1nc2c(c(=O)[nH]c(=O)n2C)n1CCCc1ccccc1	-0.8	3871	0.5	21.6	5.5
Cc1nn(Cc2c(F)c(F)c(F)c(F)c2F)c(C)c1NC(=O)c1nn(C)cc1[N+](=O)[O-]	2.2	22913*	u	1.0	0.7
CCc1ccccc1-n1c(-c2ccncc2)n[nH]c1=S	-1.1	22962*	-2.1	-1.8	-2.9
CN(C)c1nc(OCCOC(=O)COc2ccc(Cl)cc2Cl)nc(N(C)C)n1	-9.2	21324*	0.5	1.1	-7.1
COc1cc(C(=O)OCC(=O)NC2CCCCCC2)ccc1OCC(C)C	-3.7	u	0.8	-3.9	-3.6
CCCn1nc(NC(=O)CC(C)C)c2cc3ccccc3nc21	8.0	22379*	1.4	3.1	-0.1
Nc1nc(SCCN2C(=O)c3ccccc3C2=O)n[nH]1	1.0	18492*	u	4.8	-10.7
CC1CCN(S(=O)(=O)c2ccc(-c3nnc(SCc4cccnc4)o3)cc2)CC1	-50.0	23932*	-1.3	-2.9	-2.0
COc1ccc(CN(CCN(C)C)Cc2ccccc2)c(OC)c1	-11.2	20994*	-1.2	-3.2	-8.1
Cc1cc(Cl)ccc1NC(=O)CCCN1C(=O)CCC1=O	2.5	11642	-0.2	-5.7	-0.9
CC(C)(C)OC(=O)C[C@@H]1C/C=C\C[C@H](CC(=O)NCCO)C(=O)N[C@@H](Cc2ccccc2)COC1=O	-1.4	4179	0.1	-2.3	3.2
O=c1cc(-c2ccccc2)c2c(O)cc(O)cc2o1	6.3	3294	0.4	3.4	17.8
NS(=O)(=O)c1ccc(NC(=O)c2ccc3c(c2)CCCC3)cc1	71.5*	4664	-0.9	0.2	-2.1
Cc1cc(C)cc(OC(C)c2ccnc3nc(/N=C/N(C)C)nn23)c1 (stereo not given)	2.8	9768	0.4	3.8	-3.5
Cc1ccc(-n2ncc3c(=O)n(Cc4cccnc4)cnc32)cc1	-8.2	19270*	0.6	-2.6	-2.7
Cc1nc2ccccc2n1/N=C/c1cccnc1	-7.4	24451*	-3.2	-3.3	-3.5
CC(=O)Oc1cccc(/C=c2\sc3nc(-c4ccco4)nn3c2=O)c1	-24.0	2306	0.5	5.4	0.9
CCOC(=O)N(C)C[C@H]1OCc2cnnn2CCCC(=O)N([C@@H](C)CO)C[C@H]1C	-0.2	3752	-0.8	-5.2	-1.7
CNC(=O)C1CC(=O)N(c2ccc(OCC(=O)Nc3ccccc3)cc2)C1 (stereo not given)	4.3	3727	-1.0	-3.0	-8.2
COc1ccc(CC(=O)OCC(=O)NC(=O)NC(C)C)cc1	-1.9	23854*	-1.7	-5.2	-2.7
CCOC(=O)CCCCC(=O)c1[nH]c(=O)[nH]c1CSc1nc(-c2ccccc2)c(C#N)c(=O)[nH]1	-4.3	5259	3.7	15.2	-6.0
SMILES	MazF activator	Bead autofluor	BoNT A protease	BoNT-F LC inh	Anthrax LF prot
CN1CCN(C(=O)CNC(=O)C23CC4CC(CC(C4)C2)C3)CC1	6.4	2872	1.1	-0.2	-6.2
NCCc1nnc(SCC(=O)Nc2ccc(Br)cc2)o1	6.0	5786	-0.2	-3.5	-3.8
O=C(O)c1ccc(-c2ccccn2)s1	-2.5	3915	-2.7	-12.3	-2.9
c1ccc(CSc2nnc(-c3ccccn3)n2-c2ccccc2)cc1	-1.1	3222	0.2	-0.1	1.9
COC(=O)c1ccc(N2CCCCC2)c(NC(=O)c2ccco2)c1	1.6	3301	-2.2	-8.3	10.4
CC1=C(C)C(=O)N(CCC(=O)O)C1=O	5.6	20985*	1.8	4.1	-15.9
CCOc1ccccc1NC(=S)N1CCN(c2cccc(OC)c2)CC1	10.0	4024	-1.0	u	-4.0
COc1ccc(C2=Nn3c(nnc3-c3ccco3)SC2)cc1	-4.2	17209*	-2.9	-8.6	-5.3
CS(=O)(=O)N(CC(=O)Nc1ccc2c(c1)OCCO2)Cc1ccccc1	6.1	21816*	1.5	0.3	-0.1
COc1cccc(/C=c2/s/c(=C(\C#N)C(=O)N3CCOCC3)n(-c3ccccc3)c2=O)c1	7.7	20549*	u	4.7	-6.8
CCN(CC(=O)Nc1ccc(NC(C)=O)cc1)C(=O)CCCc1nc2ccccc2s1	4.5	4007	-0.4	-0.4	7.3
O=C(c1cnc2n(c1=O)CCS2)N(c1ccccc1)C1CCCCC1	6.0	3386	-0.4	2.2	-3.6
COc1cc(OC)cc(-c2nnc(SCc3cccnc3)o2)c1	-4.9	9140	0.0	6.9	-2.1
Cc1noc(C)c1COc1ccc(C(=O)N2CCN(c3ccccc3O)CC2)cc1	-15.5	5858	-1.0	6.6	5.4
O=C(O)CC1(CC(=O)Nc2ccccc2N2CCOCC2)CCCC1	3.2	x	x	x	x
COc1cc(CN2CCCC(C)C2)cc([N+](=O)[O-])c1O (stereo not given)	-17.4	23731*	0.0	-1.7	0.5
CCn1c(SCC(=O)N2CCCc3ccccc32)nnc1-c1cccs1	-7.0	16895*	-2.3	-5.1	-1.8
Cc1ccc(C(=O)N/C(=C\c2ccc([N+](=O)[O-])cc2)C(=O)NCCc2ccccc2)cc1	1.2	25796*	-4.9	-5.8	-3.4
CN(C)C1(CNC(=O)C2CCN(S(=O)(=O)c3c(Cl)cccc3Cl)CC2)CCCCC1	7.9	5072	3.6	-5.0	0.5
Cn1c(=O)oc2cc(S(=O)(=O)N3CCN(c4cccc(Cl)c4)CC3)ccc21	-25.3	22890*	2.3	0.7	0.0
Cc1ccc(C)c(NC(=O)NNS(=O)(=O)c2ccc(C)c(C)c2)c1	8.6	3972	4.9	13.2	-3.2
CCCC(=O)Nc1nnc(S(=O)(=O)N(CC)c2ccc(OC)cc2)s1	0.9	3799	-1.3	18.6	-3.0
NS(=O)(=O)c1ccc(NC(=O)c2ccc3c(c2)OCO3)cc1	14.5	3635	-4.7	26.1	-6.1
CSc1cccc(-c2nnc(NC(=O)c3cccc(N4C(=O)CCC4=O)c3)o2)c1	-0.2	8184	-10.3	-3.2	-5.6
COc1ccc2c(c1)C=C(C(=O)NCc1ccc(Cl)cc1)CO2	1.2	20111*	3.5	3.7	-0.7
CCOC(=O)CSc1nnc(-c2nnc(SCC(=O)OCC)n2CC)n1CC	1.4	16806*	11.4	13.5	4.9
Cc1cc(C)c(NN=c2c(=O)c3ccccc3c2=O)c(C)c1	9.9	16485*	-1.0	-1.3	-2.9

Bioassay records: PubChem BioAssay, several laboratories
